# VACV mCherry inh: qHTS for Stage-Specific Inhibitors of Vaccinia Orthopoxvirus: mCherry Reporter Primary qHTS | hit rate 0.63% among 310,000 | Potency, µM (doses to about 36.5 µM), actives largely listed as inhibitors | Vaccinia virus mCherry reporter infection, fluorescence; calls by dose curve; tested in A549 cells; also: nearly all actives have a fitted effect of over 35% in size
# VACV Venus inh: qHTS for Stage-Specific Inhibitors of Vaccinia Orthopoxvirus: Venus Reporter Primary qHTS; AID 720580, 2013; Vaccinia virus Venus reporter expression, fluorescence; hit rate 0.46% among 330,000; Potency, µM (top dose mostly 36.5 µM), hits mostly inhibitors; calls by dose curve; tested in A549 cells; also: nearly all actives have a fitted effect of over 30% in size
# Lassa entry inh: qHTS for Inhibitors of binding or entry into cells for Lassa Virus | AID 540256, 2011 | Potency, µM (highest dose often 37.9 µM), actives largely listed as inhibitors | hit rate 1.2% among 300,000 | Lassa virus pseudotype entry inhibition, cell reporter; calls by dose curve; tested in HEK293 cells; also: nearly all actives have a fitted effect of over 50% in size
# HCV inhibitor: qHTS Assay for Inhibitors of Hepatitis C Virus (HCV). Huh7.5.1 HCVcc-Cre infection, luciferase reporter, 44 h. Potency, µM (top dose mostly 41.8 µM), actives largely listed as inhibitors. hit rate 3.4% among 340,000; active = well fitted inhibition curve with a large enough effect; inconclusive = small, poorly fitted or top-dose-only effect, or another doubt; inactive = no such curve, though single readings can be large or run the other way
#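 1,000 cells/well; 4 h culture; + compound; + HCVcc-Cre (~0.5 moi); 44 h; luciferase substrate, RT 15 min; read 15 sec.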
# FMDV inh: High Throughput Screening for Foot and Mouth Disease Virus Antivirals | FMDV antiviral cell-based qHTS | hit rate 1.2% among 410,000 | Potency, µM (doses to about 57.9 µM), usual class: inhibitors; calls by dose curve; tested in HEK293T cells; also: read-out not given here; nearly all actives have a fitted effect of over 45% in size
# Marburg entry inh: qHTS for inhibitors of binding or entry into cells for Marburg Virus. Marburg virus pseudotyped entry inhibition, cell reporter. hit rate 1.8% among 300,000. Potency, µM (titrated, usually from 37.8 µM), usual class: inhibitors; calls by dose curve; tested in HEK293 cells
# Numbers stand for hits; n = inactive; u = inconclusive; x = no result given; ! = not active in a repeat; [ ] = remark or other dose. Most compounds without a hit are left out; they make up all but 5.3% or so of the library.
SMILES,VACV mCherry inh,VACV Venus inh,Lassa entry inh,HCV inhibitor,FMDV inh,Marburg entry inh
Cn1c(SCC2CCCO2)nnc1C1CCN(Cc2ccccc2O)CC1 (centres undefined),n,n,x,x,n,x
Cc1ccc(NS(=O)(=O)c2ccc(C(=O)NC3CCN(Cc4ccccc4)CC3)cc2)cc1,u,u,11.2µM,u,u,u
COC(=O)N/N=C/c1ccc([N+](=O)[O-])s1,n,u,u,u,n,u
CC(=O)c1ccc(Oc2nc(-c3cccnc3)nc3ccccc23)cc1,n,n,n,11µM,n,n
CCN(CC)C(=O)C1CCCN(C(=O)Nc2ccc3nsnc3c2)C1 (centres undefined),x,n,n,31.6µM,n,n
COc1ccccc1NCC(O)Cn1c2ccccc2c2ccccc21 (centres undefined),x,x,u,u,u,n
Cc1nc(C)c(-c2csc(Nc3ccc(N)cc3)n2)s1,x,x,x,u,n,x
COc1ccc(NC(=O)COc2cccc3c2OC(C)(C)C3)cc1OC,x,x,x,6.31µM,22.4µM,x
CCOC(=O)C1CCCCN1Cc1nc(N2CCN(C(C)=O)CC2)c2ccccc2n1 (centres undefined),n,n,x,x,n,x
CN(C)c1ccc([C@H]2[C@@H]3C(=O)N(c4ccc(C(=O)O)cc4)C(=O)[C@H]3ON2c2ccccc2)cc1,x,x,x,x,x,n
COc1ccc(/C=C2/SC(=S)N(CCC(=O)N3CCN(C)CC3)C2=O)cc1,n,n,u,u,n,u
Cc1ccc(OCc2cc(C(=O)N(C)CC3CCOCC3)no2)cc1C,x,x,x,n,n,x
COc1ccc(Cl)cc1S(=O)(=O)NCc1ccc2c(c1)CCN2C(=O)c1cccc(C)c1,n[7.34 µM],n[7.34 µM],u,x,n,x
CCOn1c(-n2nc(C)cc2C)nc2ccccc2c1=O,x,x,n,n,n,n
CCN(CC)S(=O)(=O)c1cccc(C(=O)N/N=C/c2cc(OC)c(O)c(OC)c2)c1,n,n,n,n,u,n
COc1cc(C(=O)N(Cc2cc3ccc(C)cc3nc2N(C)C)C2CC2)cc(OC)c1OC,n,n,x,x,n,x
CCOC(=O)c1ccc(NC(=O)Cn2ncc(Cl)c(Cl)c2=O)cc1,u,u,u,u,39.8µM,3.16µM
Cc1cnccn1,n,n,x,x,x,x
COc1cc(CNc2ccc(N3CCCCC3)cc2)ccc1OCC(=O)NC(C)(C)C,u,n,u,10µM,u,u
Cc1cccc2sc(N(CCCN(C)C)C(=O)CN3C(=O)c4ccccc4C3=O)nc12,x,x,x,n,n,x
CC(C)C(c1nnnn1Cc1ccc(F)cc1)N1CCN(Cc2ccc3c(c2)OCO3)CC1 (centres undefined),x,u,u,u,u,12.6µM
O=C(NCc1ccco1)/C(=C/c1ccc(C(F)(F)F)cc1)c1nc2ccccc2[nH]1,x,x,u,u,n,n
Cc1cc(OCC(=O)Nc2ccc(CN3CCOCC3)cc2)c2c(C)c(C)c(=O)oc2c1,x,x,x,11µM,u,x
Cc1cc(C(=O)N/N=C/c2ccncc2)c(C)o1,n,n,n,n,n,n
CCN(CC)CCN(Cc1cc2ccc(C)cc2[nH]c1=O)C(=S)Nc1ccccc1C(=O)OC,u,u,u,u,n,2µM
SMILES,VACV mCherry inh,VACV Venus inh,Lassa entry inh,HCV inhibitor,FMDV inh,Marburg entry inh
Cc1cc(C)nc(NN=C(c2ccccc2)c2ccccc2)n1,n,n,u,u,n,10µM
CC(C)(C)c1ccc(NC(=O)N2CCCN(c3ccc([N+](=O)[O-])cn3)CC2)cc1,n,u,u,n,31.6µM,n
O=C1C=C(c2ccccc2)C(=O)N1Nc1ccccc1,n,n,u,u,35.5µM,n
Cc1ccccc1NC(=O)CN1C(=O)N/C(=C/c2cccn2-c2cccc(C(=O)O)c2)C1=O,x,x,x,x,x,n
COc1ccc(OC)c(C2(O)CSC(=Nc3cccnc3)N2Cc2ccco2)c1 (centres undefined),n,n,n,u,u,n
CCCC(C)NC(=O)c1cc(S(=O)(=O)N2CCCCCC2)ccc1OC (centres undefined),x,x,x,n,n,x
COc1ccc(N(CN2C(=O)[C@@H]3[C@@H](C2=O)[C@H]2C=C[C@@H]3C2)C(=O)c2ccco2)cc1,x,x,x,x,x,n
Cc1cn2c(=O)cc(COc3ccccc3NC(=O)c3ccccc3C)nc2s1,n,n,n,x,n,n
CCCC[n+]1c(/C=C/c2ccc(N(C)C)cc2)sc2ccccc21,u,n,x,x,x,x
Cc1ccc2c(c1)N(C(=O)C1CCN(S(=O)(=O)c3c(C)noc3/C=C/c3ccccc3F)CC1)CCO2,n[7.34 µM],n[7.34 µM],n,x,n,x
CC(C)=CCC/C(C)=C/CO/N=C1\C[C@@H](O)[C@@H](O)[C@@H]2[C@@H]3C(=O)N(C[C@@H]4CCCO4)C(=O)[C@@H]3CC[C@@H]12,x,x,x,x,x,n
COC(=O)c1ccc(/C=C/c2c(-c3ccsc3)sc3ccccc23)cc1,n,n,x,10µM,n,x
COc1ccc(Cc2nnc(SCC(=O)Nc3ccccc3C)n(N)c2=O)cc1,n,n,u,n,n,u
CN1CCN(Cc2nc3ccccc3c(=O)n2Cc2nc(-c3cccc([N+](=O)[O-])c3)cs2)CC1,n,n,u,2.51µM,n,u
O=C(CSc1ncnc2ccccc12)Nc1cccc(S(=O)(=O)N2CCCC2)c1,n,n,n,n,u,u
O=C(Nc1cccc(C(=O)N2CCN(c3cccc(Cl)c3)CC2)c1)c1nsc2ccccc12,n,n,u,x,n,x
Cc1nc2cccnc2n1-c1cccc(C(=O)N2CCN(c3cccc(Cl)c3)CC2)c1,u,n,u,x,25.1µM,x
COc1cccc(C2=CC(=O)C[C@H](c3ccc4c(c3)OCO4)C2)c1OC,n,n,x,10µM,n,x
CCCNc1nc(N)nc(-c2cc(Cl)ccc2OC)n1,x,n,n,n,n,n
CN(CCC#N)C(=O)COC(=O)c1ccccc1C(=O)c1ccc(Cl)c([N+](=O)[O-])c1,n,n,u,2.8µM,u,u
CCC(C)(C)n1nnnc1C(c1cc2cc(C)cc(C)c2[nH]c1=O)N1CCN(Cc2ccc3c(c2)OCO3)CC1 (centres undefined),n,n,n,n,5.62µM,n
Cc1ccnc(NC(=O)c2cccc(S(=O)(=O)N3CCN(c4ccccc4)CC3)c2)c1,u,n,5.01µM,u,u,u
C[C@H](CO)N1C[C@H](C)[C@@H](CN(C)C(=O)Nc2ccc(C(F)(F)F)cc2)Oc2c(NC(=O)Nc3ccccc3)cccc2C1=O,n,u,x,n,n,x
CN1CCN(Cc2nc3ccccc3c(=O)n2Cc2nc(-c3ccc4ccccc4c3)cs2)CC1,u,12.6µM,u,11.2µM,u,u
CCOc1cc(C(N)=O)cc(Cl)c1OCc1ccccc1,n,n,x,12.6µM,n,x
Nc1nc2ccccc2n1CCOc1ccccc1Cl,x,u,n,u,u,11µM
O=C(NC1CC1)c1cccc(Nc2ccc(-c3ccc4c(c3)OCCO4)nn2)c1,x,x,u,10µM,u,u
O=[N+]([O-])c1ccc(Oc2cccc(F)c2)c2ccncc12,x,n,n,3.98µM,u,n
O=C1C=C(C2OC(CO)C(O)C2O)C(=O)N1 (centres undefined),n,n,x,n,40µM,x

# Screening data: PubChem, National Center for Advancing Translational Sciences (NCATS)
